Bioassay records (PubChem)
Sampled rows, rich in hits. Any-hit rate of the full collection: about 27%.
CYP2C9 activ: CYP2C9 (human) activation | recombinant CYP2C9, luciferin-H conversion, luminescence; active compounds read high; factor 1 = untreated enzyme, 0 = blocked | P11712 | activation factor at 5 µM | hit rate 1.4% among 96,000;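 active = activation factor of 2 or more for CYP2C9 at a 5 µM dose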;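 note: 0 = sulfaphenazole-blocked wells and 1 = vehicle-only wells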
Cav32 inh: blocks human Cav3.2 T-type calcium channel. B-score at 10 µM. AID 449739. hit rate 4% among 100,000. Cav3.2-expressing cells, Fluo-4 calcium fluorescence FDSS; active compounds read low;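 active = single-dose well whose peak fluorescence ratio is a statistical outlier from its plate by either plate-standardised score or position-corrected B-score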
CYP2C19 inhib: blocks human cytochrome P450 2C19 | CYP2C19 Supersomes, luciferin-H EGE luminescence, 30 min | AID 778 | hit rate 21% among 96,000 | P33261 | inhibition, % at 5 µM;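 active = CYP2C19 inhibition above a set limit at 5 µM in the primary screen, cut at about 50% in these data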;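 note: plate controls were negative control wells for no effect and 2.5 mM tranylcypromine positive control for full effect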
Target sequence (P33261 whole entry, looked up): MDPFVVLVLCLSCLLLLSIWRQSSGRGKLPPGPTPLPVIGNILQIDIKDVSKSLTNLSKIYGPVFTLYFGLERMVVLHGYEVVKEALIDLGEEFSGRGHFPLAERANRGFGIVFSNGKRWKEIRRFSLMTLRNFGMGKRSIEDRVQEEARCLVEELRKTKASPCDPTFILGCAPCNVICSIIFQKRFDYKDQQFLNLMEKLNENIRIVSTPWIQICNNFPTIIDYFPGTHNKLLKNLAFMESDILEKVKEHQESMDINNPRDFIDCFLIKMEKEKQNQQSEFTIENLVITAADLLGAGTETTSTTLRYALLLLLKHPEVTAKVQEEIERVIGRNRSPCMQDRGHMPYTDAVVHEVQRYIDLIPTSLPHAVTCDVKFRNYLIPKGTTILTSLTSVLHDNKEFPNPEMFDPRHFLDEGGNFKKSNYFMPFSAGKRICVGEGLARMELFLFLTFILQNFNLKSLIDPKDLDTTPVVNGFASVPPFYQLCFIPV
CYP2C19 act: increases human CYP2C19 enzyme activity; activation factor at 5 µM; 96,000 tested, under 10 active; P33261; recombinant CYP2C19, luciferin-H EGE luminescence; active compounds read high; 0 = fully inhibited enzyme, 1 = untreated enzyme;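 active = activation factor of at least 2 at 5 µM in the primary screen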;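 note: 0 = wells with 2.5 mM tranylcypromine and 1 = vehicle-only wells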
CYP2C9 inhib: blocks human cytochrome P450 2C9; P11712; AID 777; CYP2C9 Supersomes, luciferin-H conversion, luminescence; inhibition, % at 5 µM; hit rate 20% among 96,000;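 active = blocking of liver enzyme CYP2C9 beyond about 50% at 5 µM, limit read from the data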
The depositor's hits bear a star; . = no result given.

SMILES | CYP2C9 activ | Cav32 inh | CYP2C19 inhib | CYP2C19 act | CYP2C9 inhib
O=C(NCCc1ccc(O)cc1)c1ccc(Cl)cc1 | 2.3* | -0.079 | 42.2 | 0.6 | -131.3
O=C1C2C3C=CC([C@@H]2C(=O)N1C1CC1)[C@H]1C(=O)N(C2CC2)C(=O)C31 (stereo not given in full) | 1 | -0.0412 | 7.8 | 0.9 | -0.6
Fc1ccc(OCc2nnc(SCCN3CCOCC3)o2)cc1 | . | 0.538 | . | . | .
CC(=O)N1N=C(c2ccc(C)cc2)OC1c1ccc(C(C)C)cc1 (stereo not given) | 0.9 | -0.965 | 22.6 | 0.8 | 10.0
COC(=O)C1=C(N)OC2=C(C(=O)CC(C)(C)C2)C1c1ccoc1 (stereo not given) | 0.5 | 0.00408 | 47.1 | 0.5 | 54.6*
CC(C)NC(=O)COC(=O)c1ccc(Cl)c(S(=O)(=O)N2CCCC2)c1 | 1.1 | -0.694 | -4.5 | 1 | -10.6
CC1=C(C#N)C(NC(=O)c2ccc(C)cc2)(C(F)(F)F)C(=O)N1 (stereo not given) | 0.8 | . | 91.5* | 0.1 | 16.7
Cc1cc(C)n2nc(SC3CCCCN(C(=O)c4ccc(F)cc4)C3=O)nc2n1 (stereo not given) | 0.9 | 0.115 | -1.9 | 1 | 8.5
COC(=O)C1=C(C)NC(=O)/C1=C\c1cccs1 | 0.4 | 0.725 | 25.8 | 0.7 | 57.2*
Cc1cc(NC(c2ccc(Cl)cc2)c2ccc3cccnc3c2O)no1 (stereo not given) | 1 | -4.08* | -7.6 | 1.1 | -2.1
CC1CCCN(S(=O)(=O)c2ccc(NC(=O)CCN3C(=O)c4ccccc4C3=O)cc2)C1 (stereo not given) | 0.5 | . | 4.2 | 1 | 45.3
CCOc1ccc2nc(NC(=O)CSc3ccc(Cl)cc3)sc2c1 | 0.4 | -2.45 | 6.4 | 0.9 | 63.4*
COC(=O)c1cc(NCc2ccccc2F)ccc1N1CCOCC1 | 0.5 | 0.168 | 86.9* | 0.1 | 54.9*
CCC(C)NC(=O)Cn1cc2c(n1)CCC(C)C2 (stereo not given) | 1 | 0.142 | 14.6 | 0.9 | 4.5
CC(Oc1ccccc1)C(=O)Nc1ccccc1O (stereo not given) | 0.1 | 0.315 | 86.8* | 0.1 | 86.9*
CC(=O)c1cn(CC(=O)NCc2ccc3c(c2)OCO3)c2ccccc12 | . | -0.988 | . | . | .
CCc1nc(N2CCN(Cc3ccc4c(c3)OCO4)CC2)c2oc3ccccc3c2n1 | 0.5 | 0.0421 | 32.0 | 0.7 | 51.4*
O=C(NCC(c1cccnc1)N1CCN(c2ccccc2)CC1)c1ccc2c(c1)OCO2 (stereo not given) | 0.2 | 1.11 | 58.7* | 0.4 | 75.9*
COc1ccc(C(=O)O/N=C(/C)c2cccs2)cc1 | 0.1 | -1.3 | 47.7 | 0.5 | 91.4*
O=C(c1cc2ccccc2oc1=O)N1CCN(c2ccccn2)CC1 | 0.9 | 0.119 | 77.1* | 0.2 | 8.8
O=C(Nc1nnc(C23CC4CC(CC(C4)C2)C3)s1)c1ccco1 | 1 | 1.31 | 9.9 | 0.9 | -1.7
O=C(Nc1ccc(Br)cc1F)c1sccc1-n1cccc1 | 1.1 | -0.456 | -13.8 | 1.1 | -5.9
COCC(=O)N(Cc1cc2cc(OC)ccc2[nH]c1=O)c1ccccc1 | 0.8 | 0.388 | 7.6 | 0.9 | 19.5
Cc1ccc(N(CC(O)COCc2ccco2)S(=O)(=O)c2ccc(C)cc2)cc1 (stereo not given) | 0.1 | -2.28 | 94.4* | 0.1 | 87.8*
Cc1ccc(NC(=O)CN2C(=O)NC3(CCc4ccccc43)C2=O)cc1Cl (stereo not given) | 0.6 | 0.441 | 19.9 | 0.8 | 38.1
SMILES | CYP2C9 activ | Cav32 inh | CYP2C19 inhib | CYP2C19 act | CYP2C9 inhib
CCC(=O)N1CCC2(CC1)Oc1ccc(F)cc1C(=O)C21CC(c2cccnc2)=NO1 (stereo not given) | . | 0.506 | . | . | .
COc1cc(OC)c(N2CC34C=CC(O3)C(C(=O)O)C4C2=O)cc1Cl (stereo not given) | 1.1 | -0.213 | -4.1 | 1 | -6.8
CCOc1ccc(-c2nnc(N3CCCCC3)c3ccccc23)cc1 | 0.6 | -3.15 | 38.8 | 0.6 | 43.5
Cc1csc(NC(=O)CSc2nc3ccccc3c(=O)[nH]2)n1 | 0.4 | 0.83 | 7.5 | 0.9 | 55.1*
Cn1cnnc1SCC(=O)c1ccc2c(c1)OCO2 | 1.3 | . | -0.2 | 1 | -26.8
COc1cccc(C(N)=O)c1 | . | -0.297 | . | . | .
COc1ccccc1NC(=O)CCC(=O)Nc1ccccc1OC | 3.1* | 0.725 | 7.4 | 0.9 | -209.5
COc1ccc(N2CCN(C(=O)c3cn(C4CCCC4)c(=O)c4c3c3ccccc3n4C)CC2)cc1 | 0.1 | . | 76.8* | 0.2 | 90.0*
Cc1ccc(-n2nc3c(c2NC(=O)c2ccc(Br)o2)CSC3)c(C)c1 | 0.3 | -1.71 | 19.4 | 0.8 | 67.1*
CCNc1nc(NCC)n2c(SCc3ccc(F)cc3)nnc2n1 | 1 | 1.13 | 96.2* | 0 | 2.7
CCCCn1nnnc1SCC(=O)Nc1cccc(C)n1 | 0.8 | 0.364 | 65.0* | 0.3 | 19.5
CCc1ccc(C2CC(c3ccco3)=NN2S(C)(=O)=O)cc1 (stereo not given) | 0.6 | 0.0141 | 62.4* | 0.4 | 39.9
COC(=O)Cn1nnc(-c2cccc(OC)c2)n1 | 0.9 | 0.327 | 9.8 | 0.9 | 7.8
COC(=O)C1=C(C)N(CC2CC2)C(=O)N[C@H]1c1ccccc1 | . | 0.229 | . | . | .
CCCn1c(SCC(=O)N2CCCc3ccccc32)nnc1-c1ccccn1 | 1.1 | 0.0367 | 78.9* | 0.2 | -8.3
O=C(O)c1nn(-c2ccc(Cl)cc2)ccc1=O | 1.1 | 0.278 | -7.3 | 1.1 | -8.6
COc1ccc(OC)c(-c2cc(C(=O)Nc3cccc(Cl)c3)no2)c1 | 2.2* | -0.712 | -4.3 | 1 | -116.9
Cn1nc(-c2ccc(Cl)cc2)c2cc(C(=O)N3CCCC3)sc21 | 0.6 | 0.267 | 47.6 | 0.5 | 36.6
C[C@@H]1CC[C@@]2(O[C@@H](CCO)C[C@H](O)[C@H]2O)O1 | . | -0.209 | . | . | .
CCn1c(CNc2ccc(OC)cc2)nnc1SCC(=O)Nc1ccc(F)cc1 | . | 1.28 | . | . | .
CC1=C(C(=O)OC2CCCCC2)C(c2ccco2)C2=C(CC(C)(C)CC2=O)N1 (stereo not given) | 1 | -2.6 | 1.3 | 1 | 3.3
COC(=O)c1scc(C)c1N/N=C(\C)c1ccc(F)cc1F | 1.1 | -0.0283 | 8.2 | 0.9 | -8.4
Cc1c(NC(=O)c2ccc3ncccc3c2)c(=O)n(-c2ccccc2)n1C | 0.9 | 0.105 | 1.7 | 1 | 9.5
COc1cccc(NC(=O)N2CCCC2C(=O)NC2CC2)c1 (stereo not given) | 1.3 | -0.651 | -12.3 | 1.1 | -28.9
CCC(=O)OCc1c(C(F)(F)F)nn(C)c1Sc1ccc(F)cc1 | 0.6 | -7.53* | 61.1* | 0.4 | 41.3
COc1ccc(OCc2nn3c(-c4cccc(OC)c4)nnc3s2)cc1 | 0.7 | 0.00751 | 50.9* | 0.5 | 34.1
COc1ccc(CN2CC34C=CC(O3)C(C(=O)O)C4C2=O)cc1 (stereo not given) | 1 | -0.0209 | 8.0 | 0.9 | 2.6
[C-]#[N+][C@H](O[C@@H]1O[C@H](CO)[C@@H](O)[C@H](O)[C@H]1O)c1ccccc1 | . | -5.73* | . | . | .
